Test results: the supplement of paper PMC3545927
The list shows a part of the results. No count for the full screen is at hand.

Biological target: furin, P09958
Assay: furin cleavage Z-score vs untreated control; higher = more cleavage, active = 3.5 or more, inactive = 1 or less, 8 variable residues between constant flanks
How it was run: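 The cleavage Z-score is the log read count relative to furin-free reactions, lowess-adjusted and scaled by median absolute deviation. Counts came from sequencing DNA released from bead-bound 8-mer peptide–cDNA fusions after digestion with purified furin for 7.5, 15 or 30 min.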
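Note: purified furin at 1:10 enzyme:substrate in 50 mM HEPES pH 7.5.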

Chain of furin, P09958 (P09958 whole entry): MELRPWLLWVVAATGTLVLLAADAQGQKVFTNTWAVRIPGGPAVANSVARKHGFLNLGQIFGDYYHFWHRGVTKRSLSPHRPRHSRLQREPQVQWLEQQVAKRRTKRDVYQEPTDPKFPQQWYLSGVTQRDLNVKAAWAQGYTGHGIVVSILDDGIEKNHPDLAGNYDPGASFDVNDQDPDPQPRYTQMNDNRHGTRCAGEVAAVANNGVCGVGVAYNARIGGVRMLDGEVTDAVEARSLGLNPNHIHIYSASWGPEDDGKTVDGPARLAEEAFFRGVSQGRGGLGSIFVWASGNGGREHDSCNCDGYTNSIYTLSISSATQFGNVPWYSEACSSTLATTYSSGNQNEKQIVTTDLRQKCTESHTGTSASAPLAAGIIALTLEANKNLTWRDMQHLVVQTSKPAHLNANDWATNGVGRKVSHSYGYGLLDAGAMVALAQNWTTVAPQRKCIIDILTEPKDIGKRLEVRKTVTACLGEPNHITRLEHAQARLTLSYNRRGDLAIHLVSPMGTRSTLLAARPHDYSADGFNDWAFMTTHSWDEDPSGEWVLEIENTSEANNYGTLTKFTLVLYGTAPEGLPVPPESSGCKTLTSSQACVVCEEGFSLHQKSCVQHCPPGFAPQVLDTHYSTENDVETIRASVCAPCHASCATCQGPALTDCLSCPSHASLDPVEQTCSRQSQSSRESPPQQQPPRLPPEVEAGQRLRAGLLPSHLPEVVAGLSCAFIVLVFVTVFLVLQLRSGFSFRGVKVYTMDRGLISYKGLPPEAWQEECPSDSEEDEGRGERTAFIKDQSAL

Row | Sequence | furin cleavage Z-score (7.5 min) | furin cleavage Z-score (15 min) | furin cleavage Z-score (30 min)
1 | CAQEMEECSQAGNASASA [HC1802] | -0.772 (inactive) | 0.513 (inactive) | -1.67 (inactive)
2 | CAVVCCSMGYAGNASASA [HC2076] | -1.88 (inactive) | -0.775 (inactive) | -0.0504 (inactive)
3 | CAVVECSMSYAGNASASA [HC2032] | -0.21 (inactive) | -0.185 (inactive) | 0.282 (inactive)
4 | CAYYRGLDVSAGNASASA [HC869] | 0.136 (inactive) | -0.206 (inactive) | -0.42 (inactive)
5 | CATLSTALAEAGNASASA [HC1330] | -0.432 (inactive) | -1.49 (inactive) | -1.25 (inactive)
6 | CAALSRGKREAGNASASA [FS-1584] | 11.2 (active) | 11.6 (active) | 8.56 (active)
7 | CAVRVQGLLRAGNASASA [HC617] | -0.956 (inactive) | -0.879 (inactive) | -0.866 (inactive)
8 | CARLSRGTRPAGNASASA [FS-1748] | 1.1 | 0.607 (inactive) | 1.39
9 | CARLFRGLDSAGNASASA [FS-2430] | -0.523 (inactive) | -0.794 (inactive) | 0.531 (inactive)
10 | CAVRFRGKREAGNASASA [FS-514] | 11.2 (active) | 9.46 (active) | 7.95 (active)
11 | CAMEECSQWLAGNASASA [HC1748] | 1.29 | 1.35 | -0.383 (inactive)
12 | CAQEMGGNITAGNASASA [HC1278] | 0.989 (inactive) | 0.052 (inactive) | 0.798 (inactive)
13 | CAANGSGPDQAGNASASA [HC398] | -0.135 (inactive) | -1.15 (inactive) | 0.257 (inactive)
14 | CAEVCCSMSYAGNASASA [HC1992] | 0.759 (inactive) | 0.26 (inactive) | 0.528 (inactive)
15 | CARRRRAVGLAGNASASA [FS-2595] | 3.99 (active) | 4.72 (active) | 5.23 (active)
16 | CARRRRSVQLAGNASASA [FS-1789] | 1.43 | 0.51 (inactive) | 2.7
17 | CAAAIGSVGLAGNASASA [HC1079] | -0.425 (inactive) | -0.896 (inactive) | -0.452 (inactive)
18 | CARRRRLVWTAGNASASA [FS-2079] | -0.712 (inactive) | 0.718 (inactive) | 2.58
19 | CARTMRSSAGAGNASASA [FS-2831] | 0.517 (inactive) | -0.365 (inactive) | 0.495 (inactive)
20 | CARRRRCVGLAGNASASA [FS-2403] | 2.54 | 1.19 | 5.18 (active)
21 | CARTMRSVGLAGNASASA [FS-1936] | 5.41 (active) | 6.11 (active) | 5.7 (active)
22 | CARRRRDVVTAGNASASA [FS-2232] | 11.1 (active) | 11.8 (active) | 8.98 (active)

Row | Sequence | furin cleavage Z-score (7.5 min) | furin cleavage Z-score (15 min) | furin cleavage Z-score (30 min)
23 | CAADVVCCSMAGNASASA [HC2103] | 1.06 | 0.666 (inactive) | 0.566 (inactive)
24 | CATLVFDITKAGNASASA [HC602] | 1.27 | 0.292 (inactive) | -0.917 (inactive)
25 | CALITWGADTAGNASASA [HC652] | 0.62 (inactive) | 1.26 | -1.35 (inactive)
26 | CAQLSAPSLKAGNASASA [HC1263] | 1.12 | 0.729 (inactive) | -0.193 (inactive)
27 | CARGRRSLEFAGNASASA [FS-1952] | 4.88 (active) | 7.64 (active) | 7.06 (active)
28 | CAVYRRSLGKAGNASASA [FS-2202] | -0.0765 (inactive) | -0.584 (inactive) | -0.11 (inactive)
29 | CARSVRPVEFAGNASASA [FS-3100] | -0.873 (inactive) | -2.07 (inactive) | -1.68 (inactive)
30 | CARGRRSLGSAGNASASA [FS-1713] | 7.83 (active) | 9.89 (active) | 8.32 (active)
31 | CAMEECSAHLAGNASASA [HC1723] | 1.16 | 1.94 | 0.224 (inactive)
32 | CAANHDSPDAAGNASASA [HC1269] | -0.381 (inactive) | 0.0398 (inactive) | -1.93 (inactive)
33 | CAEVVTWTWVAGNASASA [HC147] | 0.828 (inactive) | 0.782 (inactive) | -0.799 (inactive)
34 | CAAEGWWARSAGNASASA [FS-394] | 0.0718 (inactive) | 0.063 (inactive) | -0.127 (inactive)
35 | CAKQRRLPRSAGNASASA [FS-678] | 5.31 (active) | 3.74 (active) | 3.02
36 | CAESRRLPRSAGNASASA [FS-1321] | 4.7 (active) | 3.1 | 2.83
37 | CANLGRLYRSAGNASASA [FS-1546] | 1.72 | 0.0213 (inactive) | 0.362 (inactive)
38 | CAAPQRLPRSAGNASASA [FS-1305] | 5.56 (active) | 4.41 (active) | 3.78 (active)
39 | CAAPARWPRSAGNASASA [FS-974] | 8.41 (active) | 5.86 (active) | 6.73 (active)
40 | CAESSRLLRSAGNASASA [FS-994] | -0.56 (inactive) | -0.471 (inactive) | -0.146 (inactive)
41 | CATPGCVPCVAGNASASA [HC272] | -0.91 (inactive) | 0.456 (inactive) | 0.199 (inactive)
42 | CAILNRPKRYAGNASASA [FS-666] | 4.17 (active) | 4.91 (active) | 4.53 (active)
43 | CAHHQRPKRYAGNASASA [FS-792] | 8.28 (active) | 9.17 (active) | 7.59 (active)
